S aureus helic: blocks Staphylococcus aureus DNA helicase; purified S. aureus helicase, fluorescence unwinding assay; inhibition, % (concentration not given with the values); actives 0.05% (n = 120,000); AID 485395; in the data active = inhibition above about 25%, passing the limit was not always enough
Sa growth 42C: inhibitors of Staphylococcus aureus growth at 42 °C; S. aureus RN4220 growth, OD600, 20 h; stronger effect = lower value; relative growth, % (concentration not given with the values); actives 0.53% (n = 170,000); AID 720641;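 active = relative growth at most 50% at the other temperature and 20+ points below 30 °C, or under 10% at both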
Numbers stand for hits. Rows were chosen to be rich in hits. Some 0.52% of all compounds tested hit in one or more screens of this group.

Screening CC1(C)[C@H](C(=O)O)N2C(=O)C[C@H]2S1(=O)=O returned Sa growth 42C inactive.
Screening O=C1CSCC(=O)N1c1ccc(Cl)cc1 returned S aureus helic inactive and Sa growth 42C inactive.
Screening CC(C)CCn1c(=O)c2sccc2n2c(CCCC(=O)NC3CC3)nnc12 returned S aureus helic inactive and Sa growth 42C inactive.
Screening CCCCS(=O)c1sc2nc(C)cc(C)c2c1N (stereo not given) returned S aureus helic inactive and Sa growth 42C inactive.
Screening CCN(CC)C(=O)c1sc(NC(=S)N(C)Cc2cn(CC)nc2C)c(C(=O)OC)c1C returned S aureus helic inactive and Sa growth 42C 0.8.
Screening Cc1ccc(S(=O)(=O)NCCc2csc(-c3ccc(Cl)cc3)n2)cc1 returned Sa growth 42C inactive.
For Cc1ccc2oc(=O)c3cc(C(=O)NCCN4CCCCC4C)sc3c2c1 (stereo not given) the results were S aureus helic 46 and Sa growth 42C inactive.
O=C(Nc1nnc(C(F)(F)F)s1)c1ccccc1 was read as S aureus helic inactive and Sa growth 42C inactive.
Screening Cc1ccc(C(=O)CC(c2ccccc2)C(C#N)C#N)cc1 (stereo not given) returned S aureus helic inactive and Sa growth 42C 47.6.
Screening CCOC(=O)C(CC)n1cnc2c(nnn2-c2cccc(Cl)c2)c1=O (stereo not given) returned S aureus helic inactive and Sa growth 42C inactive.
Screening O=S(=O)(Nc1ccc2oc3c(c2c1)CCCC3)c1ccc(F)cc1 returned S aureus helic inactive and Sa growth 42C 39.
Screening O=C1C=CC(=O)N1CCc1ccc(Cl)cc1 returned S aureus helic inactive and Sa growth 42C 9.7.
Nc1nc(SCc2cc(=O)oc3ccc4ccccc4c23)n[nH]1 was read as S aureus helic inactive and Sa growth 42C inactive.
CC(C)C1O/C(=N\C(=O)Nc2ccc(Cl)c(Cl)c2)NC1=O (stereo not given) was read as S aureus helic inactive and Sa growth 42C 0.5.
Screening CCCCC(=O)Nc1nnc(-c2ccc(Cl)cc2)o1 returned S aureus helic inactive and Sa growth 42C -0.3.
Screening COc1cc(C(=O)Oc2cc(C)cc(C)c2)cc(OC)c1OC returned Sa growth 42C inactive.
CCNC(=O)/N=C1\NC(=O)C(C(C)C)O1 (stereo not given) was read as S aureus helic inactive and Sa growth 42C inactive.
`Cc1nc(-c2ccccn2)nc(SCc2ccccc2)c1Cl` gave Sa growth 42C 18.7.
`CC(=O)N1CCN(Cc2csc(Nc3ccccc3)n2)CC1` gave S aureus helic inactive and Sa growth 42C inactive.
For CCOC(=O)c1c(NC(=O)C(C)Sc2nc3c(cnn3-c3ccc(C)cc3)c(=O)[nH]2)sc2c1CCC2 (stereo not given) the results were S aureus helic inactive and Sa growth 42C inactive.
For Oc1ccc(Cn2cnc3ccccc32)cc1 the results were S aureus helic inactive and Sa growth 42C inactive.
Cc1cccc(Nc2nc3nonc3nc2Cl)c1 was read as S aureus helic inactive and Sa growth 42C -0.4.
For CC(=O)N1CCN(C(=O)c2cn(-c3ccccc3)nc2-c2ccc(C)cc2)CC1 the results were S aureus helic inactive and Sa growth 42C inactive.
Screening FC(F)(F)c1cccc(N=Cc2ccccc2)c1 returned S aureus helic inactive and Sa growth 42C inactive.
CCCCS(=O)c1sc2nc(-c3cccs3)cc(-c3ccccc3)c2c1N (stereo not given) was read as S aureus helic inactive and Sa growth 42C 12.
Screening O=S1(=O)CCN2C=CC=NC2=N1 returned S aureus helic inactive and Sa growth 42C inactive.
Screening CC1=CC(=O)C=C(C)C1=NS(=O)(=O)c1ccccc1 returned S aureus helic inactive and Sa growth 42C -0.4.
For O=C1C=CC(=O)N1CCc1ccccc1 the results were S aureus helic inactive and Sa growth 42C inactive.
Screening O=C(NC1CC1)c1cncc(Br)c1 returned S aureus helic inactive and Sa growth 42C inactive.
Screening CN(Cc1ccccc1)C(=O)CCn1ccc2cc(S(=O)(=O)N3CCCCC3)ccc21 returned S aureus helic inactive and Sa growth 42C inactive.
C[C@@H](O)[C@H]1C(=O)N2C(C(=O)O)=C(SCCN=CN)C[C@H]12 was read as Sa growth 42C 29.
`CCOC(=O)c1sc(SC#N)c(C(=O)OCC)c1C` gave S aureus helic inactive and Sa growth 42C inactive.
For CC(NC(=O)CSc1ccccn1)c1ccc2c(c1)OCO2 (stereo not given) the results were S aureus helic inactive and Sa growth 42C inactive.
`Cc1ccc2cccc(OC(=O)c3ccccc3F)c2n1` gave S aureus helic inactive.
Screening CCc1ccccc1-n1c(=O)oc2ccc(Cl)cc2c1=O returned S aureus helic inactive and Sa growth 42C -0.8.
`N#Cc1ccc2c(c1)nc1c3ccc4c5c(ccc(c(=O)n21)c53)C(=O)NC4=O` gave S aureus helic inactive and Sa growth 42C 0.9.
Cc1oc(S(=O)(=O)N2CCOCC2)cc1-c1nc(-c2ccc(C(F)(F)F)cc2)no1 was read as S aureus helic inactive and Sa growth 42C inactive.
For CC1(C)C(C(=O)O)N2C(=O)CC2S1(=O)=O (stereo not given) the results were S aureus helic inactive and Sa growth 42C 27.1.
`O=C1/C(=C/c2ccncc2)CCC/C1=C\c1ccncc1` gave S aureus helic inactive and Sa growth 42C -0.2.
For O=C1CCCN1c1ccc(S(=O)(=O)Nc2ccc3oc4c(c3c2)CCCC4)cc1 the results were S aureus helic inactive and Sa growth 42C inactive.
For CCC(=O)c1cc(Cl)cc(Cl)c1O the results were S aureus helic inactive and Sa growth 42C inactive.
Screening Cc1cc(-c2ccc(C)c(S(=O)(=O)N3CCCN(Cc4ccc(F)cc4)C3)c2)on1 returned S aureus helic inactive and Sa growth 42C inactive.
`Cn1/c(=N/N=C2\C(=O)Nc3c(Cl)cc(Cl)cc32)sc2ccccc21` gave S aureus helic inactive and Sa growth 42C inactive.
C/C(=N\NC(=O)CN1C(=O)COc2ccccc21)c1cc2cc(Cl)ccc2o1 was read as S aureus helic inactive and Sa growth 42C inactive.
Cc1onc(-c2c(F)cccc2Cl)c1C(=O)NC1CCSC1=O (stereo not given) was read as S aureus helic inactive.
For COc1nc(N2CCc3ccccc32)nc(N2CCc3ccccc32)n1 the results were S aureus helic inactive and Sa growth 42C inactive.
`CN(C(=O)CSc1n[nH]c(N)n1)c1ccccc1` gave S aureus helic inactive and Sa growth 42C inactive.
CN(C(=O)c1cnccc1C(F)(F)F)c1nc2cc(Cl)ccc2s1 was read as Sa growth 42C inactive.
For O=C(NC(=S)Nn1cnnc1)C1CCCCC1 the results were S aureus helic inactive and Sa growth 42C inactive.
`Cc1nc2ccccc2nc1SCC(=O)NC1CCCC(C)C1C` (stereo not given) gave S aureus helic inactive and Sa growth 42C inactive.
Cc1cc(N)ccc1-n1cnnn1 was read as S aureus helic inactive and Sa growth 42C inactive.
Cc1c(Cl)sn(-c2ccc(Cl)cc2)c1=O was read as S aureus helic inactive and Sa growth 42C -1.2.
`CCCCN1C(C(=O)c2ccccc2)=C(OC(C)=O)c2ccccc2S1(=O)=O` gave Sa growth 42C -0.5.
`COc1nonc1NC(C)=O` gave S aureus helic inactive and Sa growth 42C inactive.
Screening Cc1ccc(S(=O)(=O)CCC(=O)c2ccc(O)cc2O)cc1 returned S aureus helic inactive and Sa growth 42C -0.2.
Screening CC(C)c1cc2cc(/C=C/C(=O)O)c(O)cc2o1 returned S aureus helic inactive and Sa growth 42C -0.3.
For Cc1ccc(S(=O)(=O)CCC(=O)O)cc1 the results were S aureus helic inactive and Sa growth 42C inactive.
Screening Cc1c(CC#N)ccc2ccccc12 returned Sa growth 42C inactive.

Source: PubChem BioAssay
